# Source: the supplement of paper PMC8183993
# Where “and” joins values, the source holds several entries; their conditions need not be identical. Identical values can stand only once. Counter-ions that a name gives are not always drawn. ± gives the standard deviation of the averaged measurements. The full ranking holds about 3,100 compounds; the median of “mean cytoplasmic OPP incorporation (global translation) relative to DMSO” is about 100, and the lowest 2% start at about 56. This is one part of a sample in which the lowest values are shown more often than they occur.
# Tested on: U2OS
# Assay: mean cytoplasmic OPP incorporation (global translation) relative to DMSO (% of DMSO); higher = more protein synthesis
# Conditions: 10 µM; 24 h
# Method: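 Primary image-based screen in U2OS cells: compounds at 10 uM for 24 h, then a 1 h o-propargyl-puromycin (OPP) pulse, click labelling, and high-throughput microscopy. Mean cytoplasmic OPP intensity and nuclei count were normalised to DMSO wells within each plate (DMSO = 100) and averaged over triplicate plates.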
row,SMILES,mean cytoplasmic OPP incorporation
1,O=C(CCCN1C(=O)c2cccc3cccc(c23)C1=O)NO [Nullscript],97.6
2,CCN(CCN(C)C)C(=O)CNCc1cc(C(N)=O)ccn1,96.2
3,O=c1[nH]nc(Sc2ncc([N+](=O)[O-])s2)n1-c1ccc2c(c1)OCCO2,39.7 ± 16
4,O=C1NCCN1c1ncc([N+](=O)[O-])s1 [Niridazole],94.7
5,C[C@H](CCC(=O)NCCS(=O)(=O)O)[C@H]1CC[C@H]2[C@@H]3CC[C@@H]4C[C@H](O)CC[C@]4(C)[C@H]3C[C@H](O)[C@]12C [Taurodeoxycholic acid],99.3
6,O=C(NCCCN1CCC2(CC1)OCc1ccccc12)[C@H]1CCCN1Cc1ccccc1,108
7,CCCCC[C@H](O)/C=C/[C@@H]1[C@H]2C/C(=C/CCCC(=O)O)C[C@H]2C[C@H]1O [Carbacyclin],101
8,Nc1nc(NCCc2ccc(O)cc2)nc2nc(-c3ccco3)nn12,99.2
9,CN(C)Cc1c(C(=O)NCCOc2ccc(C(=O)NO)cc2)oc2ccccc12,56
10,Cc1cc(C)c(N(Cc2ccccc2)S(=O)(=O)c2ccc(OCCNC(=O)c3cc4ccccc4o3)cc2)c(C(=O)NO)c1,103
11,COc1cc(C(=O)NCc2ccc(OCCN(C)C)cc2)cc(OC)c1OC [Trimethobenzamide hydrochloride],102
12,"O=C(O)COc1ccc(OCCNC[C@H](O)COc2ccccc2)cc1 [ICI 215,001 hydrochloride]",100
13,CCCCn1c(=O)c2[nH]c(C34CC5CC(CC3C5)C4)nc2n(CCCO)c1=O,117
14,CCC(CC)[C@H](NC(C)=O)[C@@H]1[C@H](O)[C@@H](C(=O)O)C[C@H]1NC(=N)N [Peramivir  Trihydrate],99.4
15,c1ccc2sc(N3CCN(Cc4ccc5c(c4)OCO5)CC3)nc2c1 [2-[1-(4-Piperonyl)piperazinyl]benzothiazole],105
16,Cc1cc(/C=C/c2ccc3cc(N(C)C)ccc3[n+]2C)c(C)n1-c1ccccc1 [Pyrvinium pamoate],22
17,CNCCCCOc1ccccc1Cc1ccccc1 [Bifemelane hydrochloride],107
18,"O=Cc1c2[nH]c3ccccc3c2cc2[nH]c3ccccc3c12 [6-Formylindolo [3,2-B] carbazole]",92.9
19,COc1ccc2[nH]cc(CCNC(C)=O)c2c1 [Melatonin],103 ± 4.6
20,COc1ccc(C(=O)NCc2ccc(OCCN(C)C)cc2)cc1OC [Itopride],89.3
21,COc1ccc(OC)c(C(O)CNC(=O)CN)c1 (configuration not stated) [Midodrine hydrochloride],48.8
22,CC(C)[C@H](N)C(=O)N[C@H](C(=O)N[C@H](C(=O)O)C(C)C)C(C)C,114

row,SMILES,mean cytoplasmic OPP incorporation
1,O=C(/C=C/C#Cc1cccc(NS(=O)(=O)c2ccccc2)c1)NO [Oxamflatin],105
2,COc1cccc2c1C(=O)c1c(O)c3c(c(O)c1C2=O)C[C@@](O)(C(=O)CO)C[C@@H]3O[C@H]1C[C@H](N)[C@@H](O)[C@H](C)O1 [Epirubicin HCl],59.5
3,COc1cccc2c1C(=O)c1c(O)c3c(c(O)c1C2=O)C[C@@](O)(C(C)=O)C[C@@H]3O[C@H]1C[C@H](N)[C@H](O)[C@H](C)O1 [Daunorubicin hydrochloride],40.7
4,COc1cccc2c1C(=O)c1c(O)c3c(c(O)c1C2=O)C[C@@](O)(C(=O)CO)C[C@@H]3O[C@H]1C[C@H](N)[C@H](O[C@@H]2CCCCO2)[C@H](C)O1 [Pirarubicin],59.9
5,COc1cccc2c1C(=O)c1c(O)c3c(c(O)c1C2=O)C[C@@](O)(C(=O)CO)C[C@@H]3O[C@H]1C[C@H](N)[C@H](O)[C@H](C)O1 [Doxorubicin (Adriamycin)],67.1
6,COc1cccc2c1C(=O)c1c(O)c3c(c(O)c1C2=O)C[C@@](O)(C(C)=O)C[C@@H]3O[C@H]1C[C@H](N)[C@H](O)[C@H](C)O1 [Daunorubicin HCl (Daunomycin HCl)],59.9
7,COc1cccc2c1C(=O)c1c(O)c3c(c(O)c1C2=O)C[C@@](O)(C(=O)CO)C[C@@H]3O[C@H]1C[C@H](N)[C@H](O)[C@H](C)O1 [Doxorubicin hydrochloride],54.8 ± 17
8,CC(=O)[C@]1(O)Cc2c(O)c3c(c(O)c2[C@@H](O[C@H]2C[C@H](N)[C@H](O)[C@H](C)O2)C1)C(=O)c1ccccc1C3=O [Idarubicin HCl],60.3
9,CC(C)C(=O)SCCCCCCC(=O)Nc1nc(-c2ccccc2)cs1,117
10,CCCCCCN(CCCCCC)C(=O)Cc1c(-c2ccc(Cl)cc2)[nH]c2ccc(Cl)cc12,104
11,Cc1ccc(CC2(O)CCN(CCOc3ccc(O)cc3)CC2)cc1,108
12,COc1cc(C#N)ccc1S(=O)(=O)Nc1ccc2c(c1)cc(C)c(=O)n2C,109
13,COc1ccc(CCN(C)CCCOc2ccc(S(=O)(=O)c3c(C(C)C)c4ccccc4n3C)cc2)cc1OC,110
14,Clc1cc2c(NC3CCCC3)nnc(-c3ccncc3)c2cc1Cl,114
15,CCN(CC)CCOc1ccc(Nc2ncc3cc(-c4c(Cl)cccc4Cl)c(=O)n(C)c3n2)cc1,53.6
16,CSc1cccc(Nc2ncc3cc(-c4c(Cl)cccc4Cl)c(=O)n(C)c3n2)c1,116
17,Cc1cnc(Nc2ccc(OCCN3CCCC3)cc2)nc1Nc1cccc(S(=O)(=O)NC(C)(C)C)c1,82.6 and 66.4
18,Cc1ccc(S(=O)(=O)C=CC#N)cc1,65.3
19,O=C1Nc2ccc(-c3cccnc3)cc2/C1=C/c1ccc[nH]1 [JAK3 Inhibitor VI],90
20,N=C(N)c1ccc(N2CCN(C3CCN(CC(=O)O)CC3)CC2)cc1,99.3
21,NCC1CCC(C(=O)N[C@@H](Cc2ccccc2)C(=O)Nc2ccc(CC(=O)O)cc2)CC1 (some centres not stated),97.5
22,NC[C@H]1CC[C@H](C(=O)O)CC1 [Tranexamic acid],47

row,SMILES,mean cytoplasmic OPP incorporation
1,CC1(C)CCC(C)(C)c2cc(C(=O)Nc3ccc(C(=O)O)cc3)ccc21,105 and 99.6
2,CN(CCc1ccc(Cl)c(Cl)c1)CC(O)COc1ccc(NS(C)(=O)=O)cc1 (configuration not stated),102 and 107
3,N#Cc1ccc(NC(=O)Nc2ccccc2Br)c2n[nH]nc12,104
4,Cc1nc(Nc2n[nH]c3c2CN(C(=O)N[C@H](CN(C)C)c2ccccc2)C3(C)C)c2sccc2n1,45.5
5,CC(C)CC(=O)Nc1n[nH]c2c1CN(C(=O)C1CCN(C)CC1)C2(C)C,65.9
6,CSc1nc(NC2CCCC2)c([N+](=O)[O-])c(NC2CCCC2)n1,101
7,COC(C)(C)CCCC(C)C/C=C/C(C)=C/C(=O)O (configuration not stated) [Methoprene acid],99.2
8,CC(=O)OCOC(c1cc([N+](=O)[O-])ccc1Oc1ccc(Br)cc1)P(=O)(OCOC(C)=O)OCOC(C)=O (configuration not stated),101
9,CC(C)N1Cc2cc(S(C)(=O)=O)ccc2N(CCN2CC=C(c3c[nH]c4cc(F)ccc34)CC2)S1(=O)=O,106
10,COCC(=O)O[C@]1(CCN(C)CCCc2nc3ccccc3[nH]2)CCc2cc(F)ccc2[C@@H]1C(C)C [Mibefradil dihydrochloride],116
11,CC(C)[C@H]1c2ccc(F)cc2CC[C@@]1(CCN(C)CCCc1nc2ccccc2[nH]1)OC(=O)C1CC1 [NNC 55-0396 dihydrochloride],55.5
12,N#Cc1ccc(NCCNCC(=O)N2CCC[C@H]2C#N)nc1 [NVP DPP 728 dihydrochloride],90.3
13,COc1ccc(CCN(C)CCCN2CCc3cc(OC)c(OC)cc3CC2=O)cc1OC [Zatebradine hydrochloride],107
14,COc1cc(N)c(Cl)cc1C(=O)OCCCN1CCCCC1,104
15,O=C(O)c1ccc(N2C(=O)C(=Cc3ccccc3)SC2=S)cc1,102
16,O=C1C(Cl)=C(NCCN2CCOCC2)C(=O)c2ncccc21,31
17,O=C(NCCN1CCOCC1)c1ccc(Cl)cc1 [Moclobemide],91.9
18,Cc1cc(-c2ccccc2)nnc1NCCN1CCOCC1 [Minaprine dihydrochloride],99.4
19,Cl/C(=C\n1cncn1)c1ccc(Cl)cc1Cl [Loreclezole hydrochloride],98.7
20,Cc1oc(S(=O)(=O)N2CCCCC2)cc1NC(=O)Nc1ccccc1,102
21,COc1ccccc1N1CCN(CCCCNC(=O)c2ccc3ccccc3c2)CC1,112
22,O=C(NCCCCN1CCN(c2cccc(Cl)c2Cl)CC1)c1ccc2c(c1)Cc1ccccc1-2,107

row,SMILES,mean cytoplasmic OPP incorporation
1,Cc1cn(CCN2CCN(c3ccccc3-c3cc(C#N)cc(C(=O)NCCCN4CCCC4)c3)CC2)c2ccccc12,30.6
2,CC(C)=CCC/C(C)=C/CC/C(C)=C/CSCC(=O)O [Farnesylthioacetic acid],96.1
3,CSCC[C@H](NC=O)C(=O)N[C@@H](CC(=O)O)C(=O)NCC(=O)N[C@@H](CS)C(=O)N[C@@H](CCC(=O)O)C(=O)N[C@@H](CC(C)C)C(=O)O,103
4,CC(=O)N1CCN(C)CC1 [1-Acetyl-4-methylpiperazine hydrochloride],99.1
5,Cc1ccc([N+](=O)[O-])cc1S(=O)(=O)N(C)/N=C/c1cnc2ccc(Br)cn12,44.3
6,Cc1ccc([N+](=O)[O-])cc1S(=O)(=O)N(C)C,94.1
7,Cn1cccc1/C=C1\C(=O)NC(=O)c2ccccc21,89.4
8,CC(C)Oc1cc(Nc2nc(N[C@@H](C)c3ccc(F)cn3)ncc2Cl)n[nH]1,110
9,Cc1cc(Nc2ncc(Cl)c(Nc3ccccc3S(=O)(=O)C(C)C)n2)c(OC(C)C)cc1C1CCNCC1 [Ceritinib (LDK378)],25.4
10,O=C1c2ccccc2-c2nc3nonc3nc21,81.3
11,O=C1c2ccccc2C(=O)c2c1ccc(O)c2O [Alizarin],106
12,O=C1C(SCCO)=C(SCCO)C(=O)c2ccccc21,71.3 and 55.3
13,O=[N+]([O-])c1ccc(Oc2ccc(Br)cc2)c(C(O)P(=O)(O)O)c1 (configuration not stated),95.9
14,COC(=O)C(Cc1ccc(OCCn2c(=O)sc3cc(C(=O)c4ccccc4)ccc32)cc1)C(=O)OC,105
15,CC(=O)OC[C@H]1O[C@@H]([S-])[C@H](OC(C)=O)[C@@H](OC(C)=O)[C@@H]1OC(C)=O.CCP(CC)CC.[Au+] [Auranofin],10.4
16,CCCCc1nc2ccn(Cc3cccs3)c(=O)c2n1Cc1ccc(-c2ccccc2-c2nn[nH]n2)cc1,104
17,COc1cc(-c2cn(C)c(=O)c3cnccc23)c(OC)cc1CN(C)C,95.8
18,c1ccc(-c2n[nH]c3c2oc2ccccc23)cc1,87.3
19,O=C1NCCc2[nH]c(-c3ccncc3)cc21,49.9 ± 13
20,Cc1[nH]c(=O)c(C#N)cc1-c1ccncc1 [Milrinone],94.4
21,O=C1NC(=O)/C(=C/c2ccc3nccc(-c4ccncc4)c3c2)S1,90.1
